Source: PubChem (several laboratories)
In the library only some 4.7% were active in any assay of this set; here they are far more common.
TWEAK Fn14 block: TWEAK-Fn14 signaling inhibition. hit rate 2% among 360,000. inhibition, % at 10 µM. TWEAK-stimulated Fn14 reporter cells, luciferase luminescence, 8 h; in the data active = inhibition above about 50%
HSP90 inh: inhibitors of HSP90 luciferase refolding in rabbit reticulocyte lysate. luciferase refolding luminescence, 3 h. inhibition, % at 5.6 µM. hit rate 0.91% among 290,000. AID 1789;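 active = inhibition above the screen-wide mean plus 3 SD, computed separately per campaign, cut at about 16% in these data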;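 note: inhibitors lower the luminescence because luciferase stays unfolded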
TROY signal inh: blocks TROY-dependent signaling in reporter cells | hit rate 0.98% among 360,000 | Q293 LMP1-TROYcd NF-kB luciferase reporter, 4 h | AID 1347056 | inhibition, % at 10 µM;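 active = compounds whose plate-normalised and pattern-corrected inhibition of the luciferase reporter signal at the single screening dose is 50% or more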
HSF1 inh: HSF1 inhibition; NIH3T3-HGL HSE-luciferase, MG132-induced, luminescence 8 h; stronger effect = lower value; hit rate 0.77% among 300,000; activity change, negative = inhibition, % at 7.5 µM (by protocol); AID 2098;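 active = more than half of replicate wells show activity change below -50%, luminescence cut by over half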;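 note: luciferase reports HSF-1 transcriptional activity via heat shock element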
LMP1 NFkB inh: inhibitors of Epstein-Barr LMP1-induced NF-kappaB reporter; LMP1-induced NF-kappaB luciferase reporter cells, luminescence; inhibition, % at 12.5 µM; hit rate 0.69% among 350,000; AID 504558; in the data active = inhibition above about 41%
HSF-1 act: increases HSF-1 driven luciferase reporter signal; activation, % at 9 µM; AID 504408; hit rate 1.7% among 300,000; NIH3T3-HGL HSF-1 luciferase reporter, MG132, 8 h; 100% = twice DMSO control signal;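 active = mean replicate activation of at least 50% with a set share of replicates each reaching 50%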
Large screens that a line does not name were inactive.

Cc1nc(-c2cccc(NC(=O)c3ccc(-n4nccc4C)cc3)c2)cs1	TWEAK Fn14 block 74, TROY signal inh 60 (no result: HSP90 inh, HSF1 inh, HSF-1 act)
O=C(CSc1nnc(-c2cccs2)o1)N1CCc2ccccc21	none
Cc1cccc(NC(=O)CN2CCN(C(=O)CN3C(=O)NC4(CCCCC4C)C3=O)CC2)c1C (stereo not given)	none (no result: HSP90 inh, HSF1 inh, HSF-1 act)
CN(C(=O)COC(=O)c1cccs1)c1ccccc1	none (no result: HSP90 inh, HSF1 inh, HSF-1 act)
COc1ccc(-c2ccc(CN3C(C(C)C)C(=O)N(Cc4cn(CCC5OCCO5)nn4)CCS3(=O)=O)cc2)cc1 (stereo not given)	none (no result: HSP90 inh, HSF1 inh, HSF-1 act)
COc1cc(-c2coc3c(C(=O)NCc4ccccc4)cccc23)ccc1O	none (no result: HSP90 inh, HSF1 inh, LMP1 NFkB inh, HSF-1 act)
Cc1cccc(C)c1NC(=O)C(C)NCc1cccs1 (stereo not given)	none (no result: HSP90 inh, HSF1 inh, HSF-1 act)
CN(C)C1CN(Cc2cn(Cc3ccc(C(F)(F)F)cc3)nn2)S(=O)(=O)C1 (stereo not given)	none (no result: HSP90 inh, HSF1 inh, LMP1 NFkB inh, HSF-1 act)
O=C(Oc1ccc(C(=S)N2CCC(O)CC2)cc1)c1ccc(Cl)cc1	TROY signal inh 57
CCCNC(=O)C1(C)CCN(C(=O)c2ccc(OC(F)F)cc2)C1 (stereo not given)	none (no result: HSP90 inh, HSF1 inh, LMP1 NFkB inh, HSF-1 act)
CCC(=O)N1CCCC(C(=O)NS(=O)(=O)c2cc(C)c(Cl)cc2C)CC1 (stereo not given)	none (no result: HSP90 inh, HSF1 inh, LMP1 NFkB inh, HSF-1 act)
NC(=O)COc1ccccc1	HSF-1 act 79
Cc1cnc(NC(=O)CSc2nnc(-c3ccccc3)o2)s1	HSF-1 act 61
COc1ccc2oc(C(=O)OCC(=O)NCCc3ccccc3)c(C)c2c1	none (no result: HSP90 inh)
CCc1c(C(=O)N/N=C/c2ccc(OCc3ccc(F)cc3)c(OC)c2)nnn1-c1nonc1N	TWEAK Fn14 block 55, HSF-1 act 57
CCCN(C(=O)CSc1nnc(-c2ccncc2)n1CCC)c1c(N)n(Cc2ccccc2)c(=O)[nH]c1=O	none (no result: HSP90 inh, HSF1 inh, HSF-1 act)
COc1ccc(CN2CCNC(=O)C2CC(=O)NC2CC(C)(C)CC(C)(C)C2)cc1OC (stereo not given)	HSF1 inh -70.4
O=C(OCc1cn([C@H]2C[C@H](c3ccc(Cl)cc3)N(C(=O)c3cccs3)C[C@@H]2O)nn1)c1ccccc1	none (no result: HSP90 inh, HSF1 inh, HSF-1 act)
CN(C(=O)COc1ccccc1C(=O)NCCOc1ccccc1)c1ccccc1	TWEAK Fn14 block 87.7, TROY signal inh 61.6
COc1ccc(-c2cc(=O)oc3c(C)c(O)c(CN(C)C)cc23)cc1	TROY signal inh 60 (no result: HSF1 inh, HSF-1 act)
CC(C)c1ccc(C2NC(=O)NC3=C2CCc2ccccc23)cc1 (stereo not given)	TWEAK Fn14 block 76, TROY signal inh 55
COC(=O)c1cc(=O)nc(NN=C2c3ccccc3-c3ccccc32)s1	TWEAK Fn14 block 61 (no result: HSP90 inh, HSF1 inh, LMP1 NFkB inh, HSF-1 act)
N#Cc1ccsc1NC(=O)CSc1nnc(-c2ccccc2)o1	HSF-1 act 56
O=C(Cc1ccc(Cl)cc1)NCC(=O)N1CCCCC1	LMP1 NFkB inh 45.5
CCCCCC(=O)N1C[C@@H](n2cc(C3CC3)nn2)[C@H](O)C[C@@H]1c1ccccc1	none (no result: HSP90 inh, HSF1 inh, HSF-1 act)
O=C(O)c1ccc(N2C(=O)CSC2=S)cc1	TWEAK Fn14 block 68 (no result: HSP90 inh)
COc1ccccc1C/C(N)=N/OC(=O)c1cccc([N+](=O)[O-])c1C	TWEAK Fn14 block 90
COC1=CC(=O)C=C(OC)C1=O	LMP1 NFkB inh 83 (no result: HSP90 inh, HSF1 inh, HSF-1 act)
O=C(CC[C@H]1O[C@@H](n2ccc(=O)[nH]c2=O)[C@H](O)[C@@H]1O)N[C@@H](Cc1ccccc1)C(=O)NCC1CCCCC1	none (no result: HSP90 inh, HSF1 inh, LMP1 NFkB inh, HSF-1 act)
Nc1ccn([C@@H]2O[C@H](CN=C3NS(=O)(=O)c4ccccc43)[C@@H](O)[C@H]2O)c(=O)n1	none (no result: HSP90 inh, HSF1 inh, HSF-1 act)
Cn1c(C(=O)Nc2ccc3c(c2)OCO3)cc2sccc21	HSF-1 act 66
CC1=NN(C(=O)c2ccc(Cl)cc2)C(O)(c2ccccc2)C1 (stereo not given)	none
CC(C)(C)Cc1nnc(NS(=O)(=O)c2ccc(F)cc2)s1	HSF1 inh -53
C[C@@H](NC(=O)[C@@H]1CCCN1C(=O)[C@@H]1CCCN1)c1ccccc1	none (no result: HSP90 inh, HSF1 inh, LMP1 NFkB inh, HSF-1 act)
CCN(Cc1ccccc1)c1ccc(/C=C(\C#N)c2ccccn2)cc1	HSF-1 act 103
CNCc1c(OCc2ccccc2F)ccc2ccccc12	HSF1 inh -71
CC1(C(=O)Nc2cccc3c2CCCC3)CCN1C(=O)c1cccc(F)c1 (stereo not given)	none (no result: HSP90 inh, HSF1 inh, LMP1 NFkB inh, HSF-1 act)
Cc1ccc(S(=O)(=O)N2CCCCC2)cc1NC(=O)CCc1nc2ccccc2c(=O)[nH]1	none (no result: HSP90 inh)
Cc1cnc(NC(=O)c2cccs2)s1	HSF-1 act 82.9
COc1cc(/C=N/NC(=O)CC2(C)OCCCO2)ccc1OCc1ccccc1	none
